Lassa entry inh: blocks Lassa virus binding to or entry into cells; Lassa virus pseudotype entry inhibition, cell reporter; Potency, µM (series often up to 37.9 µM), hits mostly inhibitors; 1.2% of 300,000 active; AID 540256; calls by dose curve; tested in HEK293 cells; note: nearly all actives have a fitted effect of over 50% in size
Marburg entry inh: Marburg virus entry inhibition; 1.8% of 300,000 active; Marburg virus pseudotyped entry inhibition, cell reporter; Potency, µM (doses to about 37.8 µM), actives largely listed as inhibitors; AID 540276; calls by dose curve; tested in HEK293 cells
HCMV antiviral: human cytomegalovirus inhibition; HFF cells, HCMV-luciferase reporter, 72 h; stronger effect = lower value; activity change, negative = inhibition, % at 57.5 µM; 4.5% of 410,000 active; AID 1259415; in the data active = activity change below about -60%; inconclusive = no clear call, values can overlap the other calls; inactive = above about -39%
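Inhibition of viral replication was scored as loss of reporter luminescence in HFFs infected with HCMV-luciferase (MOI 1 PFU/cell) for 72 h; compounds tested at 2 doses, normalized to buffer and Salinomycin controls.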
FMDV inh: foot and mouth disease virus antiviral activity. FMDV antiviral cell-based qHTS. Potency, µM (top dose mostly 57.9 µM), most hits filed as inhibitors. 1.2% of 410,000 active. AID 1159524; calls by dose curve; tested in HEK293T cells; note: read-out not given here; nearly all actives have a fitted effect of over 45% in size
Each line names hits and unclear results; the compound was inactive in the other large screens; ! = repeats disagree. The list is not random: actives were taken first. Their share in the collection is about 6.2%.

C/C(N)=C(/C#N)C(=O)CSc1nnc(Nc2c(C)cccc2C)s1	Marburg entry inh inconclusive, HCMV antiviral -67!
Cc1cc(-c2nnc3n2N=C(c2ccccc2Br)CS3)n[nH]1	none
CCC(Sc1nnc(C)n2c1cc1sccc12)C(=O)Nc1ccccc1F (centres undefined)	HCMV antiviral -64.3 (no result: Marburg entry inh)
O=C(Nc1ncc(Cc2ccc(Cl)cc2)s1)c1ccc2c(c1)CC(c1ccccc1)OC2=O (centres undefined)	none
CCN(c1ccc(OC)cc1)S(=O)(=O)N1CCCC(C(=O)NCc2ccccc2Br)C1 (centres undefined)	Lassa entry inh inconclusive
CCOC(=O)c1ccc(NC(=S)N2CCN(CCN=CC3=C(O)CC(c4ccccc4)CC3=O)CC2)cc1 (centres undefined)	none (no result: Lassa entry inh, Marburg entry inh)
CCCCOc1ccc(C(=O)Nc2ccc3oc(-c4cccnc4)nc3c2)cc1	FMDV inh inconclusive (no result: Marburg entry inh)
COC(=O)C1=C(C(=O)OC)C2OC1c1cc3ccccc3cc12	Marburg entry inh inconclusive, FMDV inh 28.2µM
CCN(CC)S(=O)(=O)c1cc(NC(=O)CCc2c(C)noc2C)ccc1C	Marburg entry inh inconclusive
CCc1ccc2[nH]c(=O)c(C3C(C#N)=C(N)Oc4c3ccc3cccnc43)cc2c1 (centres undefined)	Marburg entry inh inconclusive
CCc1nnc(NC(=O)c2ccc(S(=O)(=O)N3CCCCC3)cc2)s1	HCMV antiviral -66.4
CC1(Oc2ccc(Cl)cc2)CCN(Cc2ccc(-c3ccccn3)cc2)C1 (centres undefined)	HCMV antiviral -82.2 (no result: Lassa entry inh, Marburg entry inh)
CCOc1ccc(OCc2ccc(C(=O)O)o2)cc1	Lassa entry inh inconclusive, Marburg entry inh inconclusive, FMDV inh 8.91µM
CC(C)OCC(O)CN1CCC(Cc2ccccc2)CC1 (centres undefined)	HCMV antiviral inconclusive (no result: Lassa entry inh, Marburg entry inh)
CN(C)Cc1ccccc1-c1nccc(N(C)C)n1	none (no result: Lassa entry inh, Marburg entry inh, HCMV antiviral)
O=C(NCC(c1ccc(Cl)cc1)N1CCCCC1)c1ccc(F)cc1 (centres undefined)	Marburg entry inh 2.8µM
COc1ccc(CCNC(=O)CSc2nc3[nH]c(=O)cc(O)c3s2)cc1	none (no result: Lassa entry inh, Marburg entry inh)
CCN(CCn1cccn1)C(=O)c1cc(COc2ccc(F)cc2Cl)on1	none (no result: Lassa entry inh)
O=C(Nc1ccc(Cl)cc1)N1CC2CC(C1)c1cccc(=O)n1C2 (centres undefined)	Marburg entry inh inconclusive
Cn1cnc2c1c(=O)n(CC(O)CO)c(=O)n2C (centres undefined)	none
CC12CN3CCN(CC(C3)C1(O)CN1CCCCC1)C2 (centres undefined)	none
O=[N+]([O-])c1ccc(N(CC(O)CN2CCCCC2)S(=O)(=O)c2ccccc2)cc1 (centres undefined)	HCMV antiviral -64
COc1ccc(NC(=O)C2CCN(c3cnccn3)CC2)cc1Cl	Marburg entry inh inconclusive, HCMV antiviral -60!
Oc1ccc(C[C@H]2CN([C@@H](Cc3cccc(O)c3)CN3CCC[C@@H]3CN3C(=S)NC[C@@H]3Cc3ccccc3)C(=S)N2CC2CCCCC2)cc1	HCMV antiviral -71.6, FMDV inh inconclusive (no result: Lassa entry inh, Marburg entry inh)
CCNC(=O)C1(C)CCN1CCS(=O)(=O)c1ccc(C)cc1 (centres undefined)	HCMV antiviral -102.5 (no result: Lassa entry inh, Marburg entry inh)
COc1ccc(OC)c(C2=Nn3c(nnc3-c3ccncc3)SC2)c1	Lassa entry inh inconclusive, Marburg entry inh 4µM
Cc1ccc(S(=O)(=O)NCCc2nnc3ccc(SCc4cccc(F)c4)nn23)cc1	none (no result: Marburg entry inh)
COC1C=CC=C(C)C(=O)NC2=CC(=O)C(N)=C(CC(C)CC(OC)C(O)C(C)C=C(C)C1OC(N)=O)C2=O (centres undefined)	Lassa entry inh 0.447µM, Marburg entry inh 0.199µM, HCMV antiviral -97.5, FMDV inh 10µM
Cc1ccc(NC(=O)Nc2ccc3c(c2)CCC3)cc1	Marburg entry inh inconclusive
CCn1c(=O)cc(SCC(=O)NCc2ccc(C)cc2)c2ccccc21	none
COCCCNc1nc(-c2ccc(Cl)cc2)nc2ccccc12	Lassa entry inh inconclusive, Marburg entry inh 11µM
C=C1CCC[C@]2(C)C[C@H]3OC(=O)C(CNC(C)CC)[C@H]3CC12 (some centres undefined)	none (no result: Lassa entry inh, Marburg entry inh)
Cc1ccc(S(=O)(=O)c2nc(S(=O)(=O)c3ccccc3)sc2N2CCN(C)CC2)cc1	HCMV antiviral -99.2 (no result: Lassa entry inh, Marburg entry inh)
c1ccc(Nc2nc(N3CCCCC3)nc(N3CCCCC3)n2)cc1	Marburg entry inh inconclusive
N#CC(c1ccc(Cl)cc1)c1ccc2c(C(F)(F)F)cc(C(F)(F)F)nc2n1 (centres undefined)	Lassa entry inh 2.8µM, Marburg entry inh 3.2µM, HCMV antiviral -106, FMDV inh inconclusive
Cc1cccc(C)c1-n1nnnc1C(c1ccnc2ccccc12)N(C)Cc1ccccc1 (centres undefined)	FMDV inh inconclusive (no result: Lassa entry inh, Marburg entry inh)
CCc1ccc(NC(=O)CSc2nc3ccccc3c(=O)n2CCCC(=O)N2CCCC2)cc1	Lassa entry inh 26µM, Marburg entry inh 9.2µM, HCMV antiviral -66
COC(=O)Cc1[nH]nc2c1C1(C(=O)N(Cc3ccccc3)c3ccccc31)C(C#N)=C(N)O2 (centres undefined)	none
Cc1ccccc1S(=O)Cc1ccc(C(=O)N2CCN(c3cccc(C)c3C)CC2)o1 (centres undefined)	Lassa entry inh inconclusive, HCMV antiviral -83.5 (no result: Marburg entry inh)
O=C(CSc1nnc(-c2ccncc2)o1)NCc1ccccc1	HCMV antiviral -90
